ssDAF-12 act: activates DAF-12 receptor from parasite S. stercoralis; 370,000 compounds, 1% hits; activation, % at 6.8 µM; AID 652126; HEK293 ssDAF-12/GRIP1 lit1-tk-luc reporter, luminescence; % of 3 µM dafachronic acid response;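 active = activation above the mean over all tested compounds plus 3 SD, cut at about 0.9% in these data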;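 note: 0% = DMSO-only wells and 100% = 3 µM delta7-dafachronic acid wells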
DAX1 inh-1: inhibitors of DAX1 repression of SF-1 activated StAR promoter | 370,000 compounds, 1.1% hits | HEK293T StAR-luciferase reporter, SF-1/DAX-1 repression relief | inhibition, % at 6.8 µM;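 active = inhibition above the mean over all tested compounds plus 3 SD, cut at about 3.6% in these data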;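 note: 0% = DAX-1 cells with DMSO and 100% = cells lacking DAX-1 with DMSO; higher inhibition means more luminescence from relief of DAX-1 repression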
DAX1 inh-2: inhibits human nuclear receptor DAX1; inhibition, % at 6.75 µM; 340,000 compounds, 0.99% hits; P51843; HEK293 Gal4-DAX1 luciferase reporter, luminescence;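 active = inhibition above the mean over all tested compounds plus 3 SD, cut at about 4.2% in these data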;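 note: 0% = DAX1-transfected cells with DMSO and 100% = empty-vector control cells with DMSO; inhibition shows as a rise in luminescence from relieved DAX1 repression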
Target sequence (P51843 207-470 limits assumed): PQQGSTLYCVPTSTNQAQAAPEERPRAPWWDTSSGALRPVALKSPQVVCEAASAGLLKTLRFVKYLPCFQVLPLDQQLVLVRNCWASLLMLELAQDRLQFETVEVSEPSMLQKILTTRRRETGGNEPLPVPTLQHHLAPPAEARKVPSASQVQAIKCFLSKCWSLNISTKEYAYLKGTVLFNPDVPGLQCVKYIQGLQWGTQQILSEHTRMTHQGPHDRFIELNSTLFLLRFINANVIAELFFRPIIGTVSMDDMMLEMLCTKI
hgDAF-12 ag: activates the H. glycines DAF-12 receptor ligand-binding domain | activation, % at 6.8 µM | HEK293 GAL4-hgDAF12 UAS-luciferase reporter, agonist luminescence; normalized to butyrate control | AID 687014 | 370,000 compounds, 1.8% hits;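 active = activation above a cutoff set at the mean of all screened compounds plus 3 SD, cut at about 10% in these data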;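 note: 0% = DMSO wells and 100% = sodium butyrate wells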
hcDAF-12 act: activators of H. contortus DAF-12 nuclear receptor. activation, % at 6.8 µM. 370,000 compounds, 1.4% hits. HEK293 hcDAF-12 lit1-tk-luc reporter, luminescence; 0% DMSO, 100% Δ7-dafachronic acid. AID 652067;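 active = activation above the mean of all tested compounds plus 3 SD, cut at about 5.5% in these data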;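 note: 100% = response to 3 µM Δ7-dafachronic acid high control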
Active calls of the source: *; x = no result shown. Shown are actives, neighbours in structure and some others; about 4.1% of the full set was active somewhere.

SMILES | ssDAF-12 act | DAX1 inh-1 | DAX1 inh-2 | hgDAF-12 ag | hcDAF-12 act
COc1cccc(/C=C2\CC3(OC(=O)c4ccc(F)cc4)CCCN2C3)c1 (centres undefined) | -1 | 1 | x | -1 | 1
O=C(N[C@H](C(=O)N1CCC[C@H]1C(=O)NC1CCCC1)C1CCCCC1)c1cccs1 | -1 | 0 | x | -4 | -1
O=C(NN1C(=O)C2C3C=CC(C4CC34)C2C1=O)c1ccccc1Cl (centres undefined) | -1 | 0 | 5.1* | 5 | -2
CN(CC1CCCN(CCc2ccccc2F)C1)C(=O)c1ccoc1 (centres undefined) | -1 | 1 | -1 | 1 | 1
O=C(O)c1cccc2c1-c1ccccc1/C2=N\Nc1ccccc1 | 0 | 1 | 5.4* | 8 | 4
Cc1cc(C)cc(NC(=O)NC2CCN(S(=O)(=O)c3ccc(F)cc3)CC2)c1 | -1 | -1 | x | 2 | -2
COc1cccc2oc3cc(C#CC4(O)CCCCC4)ccc3c(=O)c12 | 0 | 4.0* | 1 | 6 | 5.8*
CCC1(C)Nc2ccccc2C(=O)N1O (centres undefined) | -1 | 0 | -1 | 0 | 0
Cc1cc(O)c(C=Nc2ccc(Cl)cn2)c(=O)o1 | -2 | 0 | 0 | -1 | 0
CCOC(=O)CC[C@H]1CC[C@]2(CCCN(C(=O)c3cccnc3)C2)O1 | 0 | 0 | x | 3 | -1
CCOc1ccc(C(=O)NC2CCCCCCC2)cc1 | 1 | 3 | 2 | 12* | 6.1*
CCCCN(CC)CCCNC(=O)c1cc2c(=O)n(CC)c3ccccc3c2s1 | -1 | 1 | 4.7* | 0 | 2
CC1(c2nnnn2-c2ccc(F)cc2)CCCC(=O)N1CCc1c[nH]c2ccccc12 (centres undefined) | 0 | 1 | x | -2 | 0
COc1ccc(CNC(=O)[C@H](C)NC(=O)C2CCN(C(=O)[C@H](CCSC)NC(=O)OC(C)(C)C)CC2)cc1 | -2 | 1 | 6.2* | -2 | -1
CC(C)N1CCCCC(NC(=O)c2ccccc2)C1=O (centres undefined) | -2 | 1 | x | 0 | -2
COc1cccc(NC(=S)NC(=O)c2cncc(Br)c2)c1 | -1 | 0 | 4.5* | 4 | 1
c1ccc(CSc2nnc3ccc(-c4cccs4)nn23)nc1 | -2 | 0 | 1 | 4 | 1
Cn1c(/C=C/c2ccccc2[N+](=O)[O-])nc2ccccc2c1=O | -1 | -1 | 4.5* | 3 | 0
CCC(=O)N=c1sc2cc(F)cc(F)c2n1C | 0 | -1 | 0 | 6 | 6.1*
Nc1ccc2oc(-c3cccc4ccccc34)nc2c1 | -1 | -1 | -1 | -7 | -4
O=C(N/N=C/c1cc2c(cc1Br)OCO2)c1c[nH]c2ccccc12 | 0 | 1 | 5.4* | 10* | 4
Cn1c(=O)cc(NCc2ccccc2)[nH]c1=O | -1 | 0 | 1 | 0 | -2
Cc1cccc(C=NNc2cc(C)c3cccc(C)c3n2)n1 | 1 | 1 | x | 12* | 4
CCc1ccccc1NC(=O)COc1ccc2c(c1)OCO2 | -2 | 0 | 2 | 1 | -2
CNC(=O)CCC(=O)Nc1ccc(C)cc1 | -2 | -1 | 4.7* | 1 | 0
SMILES | ssDAF-12 act | DAX1 inh-1 | DAX1 inh-2 | hgDAF-12 ag | hcDAF-12 act
Cc1occc1C(=O)Nc1cc(C(F)(F)F)ccc1Cl | -2 | 1 | 4.6* | 2 | 1
Cn1c(-c2nonc2N)nc2ccccc21 | -2 | 0 | -1 | 5 | -3
O=C(N/N=C/c1c[nH]c2ccccc12)c1ccccc1 | 0 | 0 | 6.1* | 5 | 2
O=C(Cc1cccs1)NC1CCCCN(Cc2cccc(Cl)c2)C1=O (centres undefined) | -2 | -1 | x | 0 | -2
O=[N+]([O-])c1ccc(C2=NN(c3ccccc3)C(c3ccco3)C2)cc1 (centres undefined) | 0 | 0 | 6.4* | 4 | 0
CCOC(=O)c1[nH]c2ccc(OC)cc2c1NS(=O)(=O)c1ccc(OC)cc1OC | 0 | 0 | 1 | -1 | -1
O=C(COC(=O)/C=C/c1ccccc1)Nc1ccc(Cl)cn1 | -1 | -1 | 2 | 1 | 1
CCN1C(=O)C(=CC=CN(C)c2ccccc2)SC1=S | 0 | 2 | 4.7* | 7 | 0
COc1cc2c(=O)n(CCC(=O)NCC3CCCO3)c(=O)n(CC(=O)c3ccc(Cl)cc3)c2cc1OC (centres undefined) | -2 | 0 | 5.3* | -1 | 0
CC1(C)CC(=O)C(N=Nc2cccc([N+](=O)[O-])c2)=C(O)C1 | 0 | 0 | 6.1* | 0 | 1
COCCN(CCOC)C(=O)[C@@H](Cc1ccccc1)NC(=O)[C@H]1O[C@@H](n2ccc(N)nc2=O)[C@H](O)[C@@H]1O | -1 | 0 | x | 2 | -2
